Test results published in the supplement of paper PMC8728848.
This is one part of a sample in which the strongest signals are shown more often than they occur.

Columns and labels:
Assay in all cases: glycan array binding signal (z-score within array); higher = stronger binding
Settings in all cases: glycan notation: IUPAC condensed, linker removed
[1] = target: Fuc(a1-2)Gal(b1-3)GlcNAc(b1-2)Man(a1-3)[Fuc(a1-2)Gal(b1-3)GlcNAc(b1-2)Man(a1-6)]Man(b1-4)GlcNAc(b1-4)[Fuc(a1-6)]GlcNAc
In short: (§1)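 From the Consortium for Functional Glycomics database, 3228 arrays were curated, keeping only those whose protein sequence was available. Binding is given as a within-array Z-score averaged across arrays sharing a protein sequence and across linkers. Negative Z-scores can be read as non-binding.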

[2] = target: Fuc(a1-2)Gal(b1-3)GlcNAc(b1-3)[Neu5Ac(a2-6)Gal(b1-4)GlcNAc(b1-6)]Gal(b1-4)Glc
In short: as §1

[3] = target: Fuc(a1-2)Gal(b1-4)GlcNAc(b1-2)[Fuc(a1-2)Gal(b1-4)GlcNAc(b1-4)]Man(a1-3)[Fuc(a1-2)Gal(b1-4)GlcNAc(b1-2)Man(a1-6)]Man(b1-4)GlcNAc(b1-4)GlcNAc
In short: as §1

[4] = target: Fuc(a1-2)Gal(b1-4)GlcNAc(b1-6)GalNAc
In short: as §1

[5] = target: Fuc(a1-2)Gal6S(b1-3)GlcNAc6S
In short: as §1

[6] = target: Fuc(a1-2)[Gal(a1-3)]Gal(b1-3)GlcNAc(b1-2)Man(a1-3)[Fuc(a1-2)[Gal(a1-3)]Gal(b1-3)GlcNAc(b1-2)Man(a1-6)]Man(b1-4)GlcNAc(b1-4)GlcNAc
In short: as §1

[7] = target: Fuc(a1-2)[Gal(a1-3)]Gal(b1-3)GlcNAc(b1-6)GalNAc
In short: as §1

[8] = target: Fuc(a1-2)[Gal(a1-3)]Gal(b1-4)GlcNAc
In short: as §1

[9] = target: Fuc(a1-2)[Gal(a1-3)]Gal(b1-4)[Fuc(a1-3)]GlcNAc(b1-3)GalNAc
In short: as §1

[10] = target: Fuc(a1-2)[GalNAc(a1-3)]Gal(b1-4)GlcNAc(b1-2)Man(a1-3)[Fuc(a1-2)[GalNAc(a1-3)]Gal(b1-4)GlcNAc(b1-2)Man(a1-6)]Man(b1-4)GlcNAc(b1-4)[Fuc(a1-6)]GlcNAc
In short: as §1

[11] = target: Fuc(a1-2)[GalNAc(b1-3)]Gal
In short: as §1

Fuc(a1-4)GlcNAc = target: Fuc(a1-4)GlcNAc
In short: as §1

[12] = target: Gal(a1-3)Gal(b1-3)[Fuc(a1-4)]GlcNAc(b1-2)Man(a1-3)[Gal(a1-3)Gal(b1-3)[Fuc(a1-4)]GlcNAc(b1-2)Man(a1-6)]Man(b1-4)GlcNAc(b1-4)GlcNAc
In short: as §1

Gal(a1-3)GalNAc = target: Gal(a1-3)GalNAc
In short: as §1

Gal(b1-3)Gal(b1-4)GlcNAc = target: Gal(b1-3)Gal(b1-4)GlcNAc
In short: as §1

[13] = target: Gal(b1-3)GlcNAc(a1-6)Gal(b1-4)GlcNAc
In short: as §1

[14] = target: Gal(b1-3)GlcNAc(b1-3)Gal(b1-4)GlcNAc(b1-2)Man(a1-3)[Gal(b1-3)GlcNAc(b1-3)Gal(b1-4)GlcNAc(b1-2)Man(a1-6)]Man(b1-4)GlcNAc(b1-4)GlcNAc
In short: as §1

[15] = target: Gal(b1-3)GlcNAc(b1-6)Gal(b1-4)GlcNAc
In short: as §1

[16] = target: Gal(b1-3)GlcNAc(b1-6)GalNAc
In short: as §1

Gal(b1-4)Gal = target: Gal(b1-4)Gal
In short: as §1

Gal(b1-4)Glc6S = target: Gal(b1-4)Glc6S
In short: as §1

[17] = target: Gal(b1-4)GlcNAc(a1-6)Gal(b1-4)GlcNAc
In short: as §1

[18] = target: Gal(b1-4)GlcNAc(b1-2)[Gal(b1-4)GlcNAc(b1-4)]Man(a1-3)[Gal(b1-4)GlcNAc(b1-2)[Gal(b1-4)GlcNAc(b1-6)]Man(a1-6)]Man(b1-4)GlcNAc(b1-4)GlcNAc
In short: as §1

[19] = target: Gal(b1-4)GlcNAc(b1-2)[Gal(b1-4)GlcNAc(b1-6)]Man(a1-6)[Gal(b1-4)GlcNAc(b1-2)Man(a1-3)]Man(b1-4)GlcNAc(b1-4)[Fuc(a1-6)]GlcNAc
In short: as §1

[20] = target: Gal(b1-4)GlcNAc(b1-3)Gal(b1-3)GalNAc
In short: as §1

[21] = target: Gal(b1-4)GlcNAc(b1-3)Gal(b1-4)[Fuc(a1-3)]GlcNAc(b1-3)Gal(b1-4)[Fuc(a1-3)]GlcNAc
In short: as §1

[22] = target: Gal(b1-4)GlcNAc(b1-6)GalNAc
In short: as §1

[23] = target: Gal3S(b1-4)[Fuc(a1-3)]GlcNAc
In short: as §1

Gal6S(b1-4)GlcNAc = target: Gal6S(b1-4)GlcNAc
In short: as §1

GalNAc(a1-3)Gal = target: GalNAc(a1-3)Gal
In short: as §1

[24] = target: GalNAc(a1-3)GalNAc(b1-3)Gal(a1-4)Gal(b1-4)Glc
In short: as §1

GalNAc(b1-3)Gal = target: GalNAc(b1-3)Gal
In short: as §1

GalNAc(b1-3)GlcNAc = target: GalNAc(b1-3)GlcNAc
In short: as §1

GalNAc(b1-4)GlcNAc = target: GalNAc(b1-4)GlcNAc
In short: as §1

[25] = target: GalNAc(b1-4)GlcNAc(b1-3)GalNAc(b1-4)GlcNAc
In short: as §1

GalNAc(b1-4)GlcNAc6S = target: GalNAc(b1-4)GlcNAc6S
In short: as §1

[26] = target: Glc(a1-6)Glc(a1-6)Glc(a1-6)Glc
In short: as §1

Glc(b1-6)Glc = target: Glc(b1-6)Glc
In short: as §1

GlcA(b1-3)Gal = target: GlcA(b1-3)Gal
In short: as §1

GlcA(b1-3)GlcNAc = target: GlcA(b1-3)GlcNAc
In short: as §1

[27] = target: GlcNAc(b1-3)Gal(b1-4)GlcNAc(b1-3)Gal(b1-4)GlcNAc(b1-3)Gal(b1-4)GlcNAc(b1-3)Gal(b1-4)GlcNAc(b1-2)[GlcNAc(b1-3)Gal(b1-4)GlcNAc(b1-3)Gal(b1-4)GlcNAc(b1-3)Gal(b1-4)GlcNAc(b1-3)Gal(b1-4)GlcNAc(b1-6)]Man(a1-6)[GlcNAc(b1-3)Gal(b1-4)GlcNAc(b1-3)Gal(b1-4)GlcNAc(b1-3)Gal(b1-4)GlcNAc(b1-3)Gal(b1-4)GlcNAc(b1-2)Man(a1-3)]Man(b1-4)GlcNAc(b1-4)[Fuc(a1-6)]GlcNAc
In short: as §1

[28] = target: GlcNAc(b1-3)Gal(b1-4)GlcNAc(b1-6)[Gal(b1-3)]GalNAc
In short: as §1

GlcNAc(b1-6)GalNAc = target: GlcNAc(b1-6)GalNAc
In short: as §1

[29] = target: Man(a1-2)Man(a1-2)Man(a1-3)Man
In short: as §1

[30] = target: Man(a1-3)[Man(a1-6)]Man(a1-6)[Man(a1-2)Man(a1-3)]Man(b1-4)GlcNAc(b1-4)GlcNAc
In short: as §1

[31] = target: Neu5Ac(a2-3)Gal(b1-3)GlcNAc(b1-3)Gal(b1-4)GlcNAc
In short: as §1

[32] = target: Neu5Ac(a2-3)Gal(b1-3)[Fuc(a1-4)]GlcNAc
In short: as §1

[33] = target: Neu5Ac(a2-3)Gal(b1-4)GlcNAc(b1-2)Man
In short: as §1

[34] = target: Neu5Ac(a2-3)Gal(b1-4)GlcNAc(b1-3)Gal
In short: as §1

[35] = target: Neu5Ac(a2-3)Gal(b1-4)GlcNAc(b1-3)Gal(b1-4)GlcNAc(b1-2)Man(a1-3)[Neu5Ac(a2-3)Gal(b1-4)GlcNAc(b1-3)Gal(b1-4)GlcNAc(b1-2)Man(a1-6)]Man(b1-4)GlcNAc(b1-4)GlcNAc
In short: as §1

[36] = target: Neu5Ac(a2-3)Gal(b1-4)[Fuc(a1-3)]GlcNAc(b1-3)Gal(b1-4)GlcNAc
In short: as §1

[37] = target: Neu5Ac(a2-3)Gal(b1-4)[Fuc(a1-3)]GlcNAc(b1-6)[Gal(b1-3)]GalNAc
In short: as §1

[38] = target: Neu5Ac(a2-6)Gal(b1-4)GlcNAc(b1-2)Man
In short: as §1

[39] = target: Neu5Ac(a2-6)Gal(b1-4)GlcNAc(b1-2)Man(a1-6)[Gal(b1-4)GlcNAc(b1-2)Man(a1-3)]Man(b1-4)GlcNAc(b1-4)GlcNAc
In short: as §1

[40] = target: Neu5Ac(a2-8)Neu5Ac(a2-8)Neu5Ac(a2-3)[Gal(b1-3)GalNAc(b1-4)]Gal(b1-4)Glc
In short: as §1

Neu5Ac(b2-6)GalNAc = target: Neu5Ac(b2-6)GalNAc
In short: as §1

B1: MGL2 (Mus musculus), Q8JZN1 (protein)
chain: MTMRYENFQNLEREEKNQEMRNGDKKGGMESPKFALIPSQSFLWRILSWTHLLLFSLGLSLLLLVVISVIGSQNSQLRRDLGTLRAILDNTTSKIKAEFQSLDSRADNFEKGISSLKVDVEDHRQELQAGRDLSQKVTSLESTLEKREQALKTDLSDLTDHVQQLETDLKALTCQLANLKNNGSEVACCPLHWTEHEGSCYWFSESEKSWPEADKYCRLENSHLVVVNSLEEQNFLQNRLANVLSWMGLTDQNGPWRWVDGTDFDKGFKNWRPLQPDNWHGHMLGGGEDCAHFSYDGRWNDDVCQRHYHWICETELGKASSAHSPQLIASVP
[1]
  glycan array binding signal (z-score): -0.201
[2]
  glycan array binding signal (z-score): -0.188
[3]
  glycan array binding signal (z-score): -0.106
[4]
  glycan array binding signal (z-score): 1.79
[5]
  glycan array binding signal (z-score): 0.028
[6]
  glycan array binding signal (z-score): -0.255
[7]
  glycan array binding signal (z-score): 0.323
[8]
  glycan array binding signal (z-score): -0.162
[9]
  glycan array binding signal (z-score): -0.252
[10]
  glycan array binding signal (z-score): -0.211
[11]
  glycan array binding signal (z-score): 12.2
Fuc(a1-4)GlcNAc
  glycan array binding signal (z-score): 0.024
[12]
  glycan array binding signal (z-score): -0.193
Gal(a1-3)GalNAc
  glycan array binding signal (z-score): -0.18
Gal(b1-3)Gal(b1-4)GlcNAc
  glycan array binding signal (z-score): -0.137
[13]
  glycan array binding signal (z-score): 0.067
[14]
  glycan array binding signal (z-score): -0.097
[15]
  glycan array binding signal (z-score): -0.035
[16]
  glycan array binding signal (z-score): 2.02
Gal(b1-4)Gal
  glycan array binding signal (z-score): -0.267
Gal(b1-4)Glc6S
  glycan array binding signal (z-score): -0.225
[17]
  glycan array binding signal (z-score): -0.091
[18]
  glycan array binding signal (z-score): -0.247
[19]
  glycan array binding signal (z-score): -0.193
[20]
  glycan array binding signal (z-score): -0.14
[21]
  glycan array binding signal (z-score): -0.1
[22]
  glycan array binding signal (z-score): 3.5
[23]
  glycan array binding signal (z-score): -0.228
Gal6S(b1-4)GlcNAc
  glycan array binding signal (z-score): -0.276
GalNAc(a1-3)Gal
  glycan array binding signal (z-score): 1.48
[24]
  glycan array binding signal (z-score): -0.259
GalNAc(b1-3)Gal
  glycan array binding signal (z-score): 4.95
GalNAc(b1-3)GlcNAc
  glycan array binding signal (z-score): 8.82
GalNAc(b1-4)GlcNAc
  glycan array binding signal (z-score): 5.73
[25]
  glycan array binding signal (z-score): 2.48
GalNAc(b1-4)GlcNAc6S
  glycan array binding signal (z-score): 3.46
[26]
  glycan array binding signal (z-score): 0.014
Glc(b1-6)Glc
  glycan array binding signal (z-score): -0.253
GlcA(b1-3)Gal
  glycan array binding signal (z-score): -0.219
GlcA(b1-3)GlcNAc
  glycan array binding signal (z-score): 0.307
[27]
  glycan array binding signal (z-score): -0.062
[28]
  glycan array binding signal (z-score): -0.047
GlcNAc(b1-6)GalNAc
  glycan array binding signal (z-score): 6.85
[29]
  glycan array binding signal (z-score): -0.161
[30]
  glycan array binding signal (z-score): -0.006
[31]
  glycan array binding signal (z-score): -0.274
[32]
  glycan array binding signal (z-score): -0.173
[33]
  glycan array binding signal (z-score): -0.034
[34]
  glycan array binding signal (z-score): -0.3
[35]
  glycan array binding signal (z-score): 0.166
[36]
  glycan array binding signal (z-score): -0.189
[37]
  glycan array binding signal (z-score): -0.139
[38]
  glycan array binding signal (z-score): -0.19
[39]
  glycan array binding signal (z-score): -0.174
[40]
  glycan array binding signal (z-score): -0.194
Neu5Ac(b2-6)GalNAc
  glycan array binding signal (z-score): -0.176
